Experimental data taken from PubChem BioAssay (Tox21).
“And” between values parts separate entries of the source, which are not always exact repeats. Identical values can stand only once. Results filed as inconclusive are left out. Entries that show only a call come without a potency. Some structures have more than one record in an assay (separate samples or runs), and their calls can disagree. The source made the active and inactive calls. Calls come from the whole dose curve; as a rule, active = well fitted activation curve with a large enough effect in the signal ratio in the repeat runs (not every such curve was filed as active); inconclusive = weak or mixed curves, or effect the other way; inactive = no such curve, though single readings can be large or run the other way; the % refers to the signal ratio.

Assay: qHTS assay for small molecule agonists of the antioxidant response element (ARE) signaling pathway (AID 743202)
Conditions: HepG2 ARE-bla reporter, beta-lactamase FRET, 16 h; series mostly up to 73.3 µM; activation: at the top concentration
Description: U.S. Tox21 Program National Center for Advancing Translational Sciences [NCATS] NIH Chemical Genomics Center [NCGC] U.S. Environmental Protection Agency [EPA] National Institutes of Environmental Health Sciences [NIEHS] National Toxicology Program [NTP] U.S. Food and Drug Administration [FDA] Tox21 Assay Overview: Oxidative stress has been implicated in the pathogenesis of a variety of diseases ranging from cancer to neurodegeneration. The antioxidant response element (ARE) signaling pathway plays an important role in the amelioration of oxidative stress. The CellSensor ARE-bla HepG2 cell line (Invitrogen) can be used for analyzing the Nrf2/antioxidant response signaling pathway. Nrf2 (NF-E2-related factor 2) and Nrf1 are transcription factors that bind to AREs and activate these genes. The CellSensor ARE-bla Hep G2 cell line contains a beta-lactamase reporter gene under control of the Antioxidant Response Element (ARE) stably integrated into HepG2 cells. The activation of the report gene under culture conditions can be detected by fluorescence intensity. This cell line has been used to screen the Tox21 10K compound library to identify agonists that induce oxidative stress.
Tox21 Assay Protocol Summary: The ARE-bla cells were dispensed at 2,000 cells/5 ul/well in 1536-well black wall/clear bottom plates using a Multidrop dispenser. After the assay plates were incubated at a 37 C/5% CO2 incubator for 5 hours, 23 nL of compounds dissolved in DMSO, positive controls or DMSO only was transferred to the assay plate by a pin tool. The plates were incubated at 37 C for 16 hours. After 1 uL of LiveBLAzer B/G FRET substrate was added using a Flying Reagent Dispenser, the plates were incubated at room temperature for 2 hours, and fluorescence intensity was measured by an Envision plate reader.
Potency is the fitted concentration of half-maximal effect.

SMILES | Potency | activation
CC(=O)O | inactive | 
O=[N+]([O-])O | inactive | 
CC[N+](CC)(CC)CC | inactive | 
Cc1cc(-c2ccc(N)c(C)c2)ccc1N | 8.73 µM (active) | 
CC[N+]1(C)CCCC1 | inactive | 
CC(Cl)(Cl)C(=O)O | inactive | 
Oc1cccc2cccnc12 | 6.14 µM (active) and 25.9 µM (active) and inactive | 
O=C(O)c1ccccc1O | inactive | 
O=C(O)CCl |  | 2.92% [at 94.8 µM] (inactive)
CCC[N+]1(C)CCCCC1 | inactive | 
N#CS | inactive | 
Cc1cc(Cl)ccc1N | inactive | 
CCCC[n+]1ccc(C)cc1 | 3.91 µM (active) and 4.33 µM (active) and inactive | 
CCCC[N+]1(C)CCCCC1 | inactive | 
CCCCCCCCCCCC(=O)O | inactive | 
CCCCn1cc[n+](C)c1 |  | 16.4% (inactive)
COc1ccccc1N | inactive | 
CCOP(=S)(OCC)Oc1ccc2c(C)c(Cl)c(=O)oc2c1 | inactive | 
Cc1cc(Cl)ccc1OCC(=O)O | inactive | 
O=C(O)C(Cl)(Cl)Cl | inactive | 

SMILES | Potency | activation
CCCC[N+]1(C)CCCC1 | inactive | 
C[N+](C)(C)Cc1ccccc1 | inactive | 
CCCC[n+]1ccccc1 | inactive | 
O=c1[nH]c(=O)n(Cl)c(=O)n1Cl | inactive | 
OCCOc1ccccc1 | inactive | 
O=P1(N(CCCl)CCCl)NCCCO1 (stereo not given) | inactive | 
CCCCCCCCn1cc[n+](C)c1 | 4.32 µM (active) and 5.49 µM (active) | 
CC[n+]1ccccc1 | inactive and 2.71 µM (active) | 
O=S(=O)(O)O | inactive | 
CCCCCCCCCCn1cc[n+](C)c1 | 2.19 µM (active) and 4.85 µM (active) and 2.16 µM (active) | 
O=C(O)COc1ccc(Cl)cc1Cl | inactive | 
COc1ccc(N)cc1 | inactive | 
COCC(=O)N(c1c(C)cccc1C)C(C)C(=O)OC (stereo not given) | inactive | 
Oc1ccccc1-c1ccccc1 | 55.8 µM (active) | 
Nc1ccc(-c2ccc(N)cc2)cc1 | inactive | 
CCC[N+]1(C)CCCC1 | inactive | 
CCCC[n+]1cccc(C)c1 | 60.9 µM (active) and inactive | 
CN(C)[C@@H]1C(=O)C(C(N)=O)=C(O)[C@@]2(O)C(=O)C3=C(O)c4c(O)cccc4[C@@](C)(O)[C@H]3[C@H](O)[C@@H]12 |  | -0.0774% (inactive)
Nc1ccccc1 | inactive | 
COP(=O)(OC)OC=C(Cl)Cl |  | 15.4% (inactive)
